High-throughput results: PubChem, National Center for Advancing Translational Sciences (NCATS)
Only some compounds are listed: those with a hit (about 10% of all), similar ones and a draw of the others.
KB-3-1 tox = KB-3-1 parental cell cytotoxicity | KB-3-1 viability, CellTiter-Glo ATP luminescence, 72 h | Potency, µM (series often up to 46.1 µM), actives largely listed as cytotoxic | 1.4% of 400,000 active | AID 1347075; also: % is scaled to controls: 0 for no effect and ±100 for the full control effect; nearly all actives have a fitted effect of over 60% in size
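Here the drug-naive KB-3-1 line serves as comparator for MDR sub-line selectivity; cells received compound titrations, 72 h at 37 °C, then CellTiter-Glo readout.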
MCF10A rerep = DNA re-replication induction in MCF 10a cells. MCF 10A DNA re-replication, Hoechst nuclear intensity, 48 h. Potency, µM (top dose mostly 46.1 µM), for the others: top-dose activity, positive = re-replication, most hits filed as activators. 2.9% of 350,000 active. AID 624296; also: % of control where 0% means no effect; nearly all actives have a fitted effect of over 50% in size
VP16 counter = Gal4-VP16 reporter inhibition counter-screen; Potency, µM (doses to about 53.6 µM), for the others: top-dose activity, negative = inhibition, actives largely listed as inhibitors; 3.5% of 310,000 active; Drosophila S2 Gal4-VP16 UAS-luciferase, luminescence, 20 h; AID 2546;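 also: Gal4-VP16 expression switched on by copper sulfate through the metallothionein promoter; % is scaled to controls: 0 for no effect and ±100 for the full control effect; nearly all actives have a fitted effect of over 50% in size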
SW480 rereplic = inducers of DNA re-replication in SW480 colon cancer cells; SW480 DNA re-replication, Hoechst DNA content imaging, 48 h; 1.8% of 340,000 active; Potency, µM (series often up to 46.1 µM), for the others: top-dose re-replication activation, actives largely listed as activators; AID 624297; also: % of control where 0% means no effect; nearly all actives have a fitted effect of over 55% in size
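Hoechst fluorescence of nuclei (405 nm excitation, 500-530 nm emission) measured by plate-scanning imager after 48 hr compound exposure at 37 C; re-replication scored as increased number of nuclei with elevated intensity.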
RORg inh = ROR gamma (mouse) transcription inhibition | P51450 | Drosophila S2 Gal4-RORgamma UAS-luciferase reporter, 20 h | Potency, µM (highest dose often 53.6 µM), without a hit: at the top dose activity change, negative = inhibition, most hits filed as inhibitors | 5.4% of 310,000 active | AID 2551; also: % is scaled to controls: 0 for no effect and ±100 for the full control effect; nearly all actives have a fitted effect of over 60% in size
Target sequence (P51450 whole entry, looked up, the tested form may be a part): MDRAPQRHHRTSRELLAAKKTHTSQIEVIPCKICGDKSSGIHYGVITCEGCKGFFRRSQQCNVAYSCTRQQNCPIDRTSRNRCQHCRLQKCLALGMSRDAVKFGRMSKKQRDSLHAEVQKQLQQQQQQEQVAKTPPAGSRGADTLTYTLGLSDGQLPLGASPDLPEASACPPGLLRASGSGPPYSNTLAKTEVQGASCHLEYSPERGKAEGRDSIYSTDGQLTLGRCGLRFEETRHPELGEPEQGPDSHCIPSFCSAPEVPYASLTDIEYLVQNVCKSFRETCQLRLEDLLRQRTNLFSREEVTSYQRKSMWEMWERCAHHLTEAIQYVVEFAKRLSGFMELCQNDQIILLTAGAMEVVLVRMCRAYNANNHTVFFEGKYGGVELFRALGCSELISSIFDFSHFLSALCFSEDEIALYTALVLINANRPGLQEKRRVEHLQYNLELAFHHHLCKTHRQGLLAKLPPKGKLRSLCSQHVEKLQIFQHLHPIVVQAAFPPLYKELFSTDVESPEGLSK
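A Gal4/UAS one-hybrid system in insect cells: metallothionein-promoter Gal4–ROR gamma fusion plus Photinus luciferase reporter. Copper sulfate 700 uM final, 20 hr ambient incubation, luminescent detection after 10 min with reagent.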
KB-V1 cytotox = KB-V1 MDR subline cytotoxicity; KB-V1 MDR cells viability, CellTiter-Glo, 72 h; 3.4% of 400,000 active; Potency, µM (titrated, usually from 46.1 µM), most hits filed as cytotoxic; also: % is scaled to controls: 0 for no effect and ±100 for the full control effect; nearly all actives have a fitted effect of over 60% in size
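Potencies derive from concentration-effect curves fitted to normalized luminescence (CellTiter-Glo) of KB-V1 cells treated for 72 h at 37 degrees C in phenol-red-free DMEM containing 10% FBS.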
* = called active by the depositor; i = inactive; ? = inconclusive; nt = no result shown; [ ] = remark or other dose. Calls follow the shape of the dose curve; as a rule, active = well fitted curve in the direction sought with a large enough effect; inconclusive = small, poorly fitted or top-dose-only effect, or another doubt; inactive = no such curve, though single readings can be large; an effect the other way counts as inactive or inconclusive. Potency is read from the fitted curve at half-maximal effect.

SMILES	KB-3-1 tox	MCF10A rerep	VP16 counter	SW480 rereplic	RORg inh	KB-V1 cytotox
COc1c(Cl)cccc1-c1cn2ccc(C)cc2n1	i	?	-25%	?	?	?
Cc1cc(C(=O)NCCc2ccc(S(=O)(=O)NC(=O)NN3CCCCCC3)cc2)no1	nt	12%	8%	2%	-1%	nt
COc1ccccc1NC(=S)N(CCc1ccc(OC)c(OC)c1)Cc1ccccn1	i	-1%	17%[10 µM]	11%	11µM*	?
CCC(C)(C)NC(=O)c1ccc(Sc2nncn2C)c([N+](=O)[O-])c1	i	1%	-9%	-2%	-19%	?
Cc1noc(C)c1CSc1ccccc1C(=O)N1CCN(c2ccccc2)CC1	i	?	-1%	-5%[9.22 µM]	?	i
COc1ccc(-c2cc(C)no2)cc1S(=O)(=O)N1CCN(c2cccc(C)c2)C(C)C1 (configuration not stated)	12µM*	?	2%	-3%	39%	?
COc1cccc(-c2nnc(-c3ccccc3NC(=O)c3cccc(C(F)(F)F)c3)o2)c1	i	nt	nt	nt	nt	i
COc1ccc(Br)cc1S(=O)(=O)N1CCN=C1c1ccccc1	nt	-7%	1%	14%	-4%	nt
CCOc1ccccc1NC(=O)c1ccc(C(=O)Nc2ccccc2OCC)cc1	i	nt	nt	nt	nt	?
CCCCn1nnnc1C(c1ccccc1)N1CCN(C/C=C/c2ccccc2)CC1 (configuration not stated)	i	nt	nt	nt	nt	i
CCNc1ncc2nc(-c3ccc(Cl)cc3)c(=O)n(Cc3ccc(F)cc3)c2n1	nt	nt	4%	nt	-9%	nt
Cc1ccc2nc(N3C(=O)CNC3=S)sc2c1	?	18µM*	3.5µM*	?	1µM*	?
C[C@H](CO)NC(=O)c1[nH]cnc1C(=O)Nc1cccc(Cl)c1	i	nt	nt	nt	nt	i
COc1ccc(-c2csc(NC(=S)NC(=O)/C=C/c3ccco3)n2)cc1Br	5.2µM*	?	?	?	7.9µM*	4.1µM*
COc1ccc([C@H]2CC(=O)C=C(c3cc(OC)ccc3OC)C2)cc1	16µM*	?	nt	?	nt	23µM*
CC(C1CC2CCC1C2)n1c(-c2ccco2)n[nH]c1=S (configuration not stated)	i	0%	6.3µM*	-4%	1.3µM*	i
N#CC(C#N)=C1NC2(CCCCC2)Cc2ccccc21	i	12%	13%	-8%	-11%	i
Cc1cc(C)n2nc(SCC3COc4ccccc4O3)nc2n1 (configuration not stated)	i	0%	-5%	5%	9%	23µM*
CC(=O)c1ccc(N2CCN(C(=O)c3cc4c(s3)-c3ccccc3OC4)CC2)cc1	i	nt	nt	nt	nt	16µM*
COc1ccc(NC(=O)CN(C)CC(=O)NC2CCC(C)CC2)cc1 (configuration not stated)	i	-4%	nt	2%	nt	21µM*
COc1ccc2c(c1)c1c(c(=O)n(-c3ccccc3)c(=O)n1CC(=O)NCCC1=CCCCC1)n2C	i	nt	nt	nt	nt	i
O=C(NC(NCc1ccccn1)(C(F)(F)F)C(F)(F)F)c1ccco1	i	19%	-15%	?	10µM*	i
COc1ccc(C2=NCCc3cc(OC)c(OC)cc32)cc1OC	i	-17%	6.3µM*	59%	-7%	?
Cc1ccc(C2CC2c2n[nH]c(=S)n2-c2ccc(C)cc2)cc1 (configuration not stated)	i	?	5.6µM*	25%	3.2µM*	i
COc1ccc(CCn2c(=N)c(C(=O)NC3CCCCC3)cc3c(=O)n4ccccc4nc32)cc1	?	?	?	?	-2%	?
